Screening data deposited in PubChem BioAssay by National Center for Advancing Translational Sciences (NCATS).
This is a sample that favours compounds with a hit; in the whole collection about 15% have one here.
ALOX12 inh: Primary qHTS assay for inhibitors of human arachidonate 12S-lipoxygenase (ALOX12): Round 2. purified 12hLO, xylenol orange hydroperoxide absorbance. hit rate 1.1% among 580,000. Potency, µM (highest dose often 108 µM), inactives show at the top dose activity change, negative = inhibition, usual class: inhibitors
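Hydroperoxide product was detected by ferrous iron/xylenol orange as the 573 to 405 nm absorbance ratio. Arachidonic acid at 40 uM (final) was turned over for 30 min at room temperature by 150 nM human 12hLO, pH 7.0 Hepes buffer, after 15 min compound preincubation.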
TDP1 cell CPT: qHTS for Inhibitors of human tyrosyl-DNA phosphodiesterase 1 (TDP1): qHTS in cells in presence of CPT; Potency, µM (top dose mostly 46.2 µM), for inactives: at the top dose activity change, negative = growth inhibition, actives largely listed as inhibitors; hit rate 12% among 420,000; chicken DT40 Tdp1-/-;hTDP1 cells + 20 nM CPT, ATP luminescence, 48 h; also: nearly all actives have a fitted effect of over 55% in size
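Chicken DT40 Tdp1-/- cells stably complemented with human TDP1 were seeded at 400 cells/well in medium containing 20 nM camptothecin, exposed to pin-transferred compounds, and grown at 37 °C for at least 48 hr. Viability was read as ATP luminescence.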
ELG1 DNA repair: qHTS screen for small molecules that inhibit ELG1-dependent DNA repair in human embryonic kidney (HEK293T) cells expressing luciferase-tagged ELG1. HEK293T ELG1-luciferase reporter, luminescence, 16 h; DNA damage induced by 5-fluorouridine. Potency, µM (doses to about 46.1 µM), for inactives: top-dose activity change, negative = inhibition, most hits filed as inhibitors. hit rate 2.3% among 330,000; also: nearly all actives have a fitted effect of over 55% in size
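In this reporter screen, reduction of luminescence relative to DMSO vehicle indicated activity. Compounds and 5-fluorouridine were added together to 2,000 cells per well, incubated for 16 hr at 37 °C, then developed with ONE-Glo.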
TDP1 cell noCPT: qHTS for Inhibitors of human tyrosyl-DNA phosphodiesterase 1 (TDP1): qHTS in cells in absence of CPT | DT40 Tdp1-/- hTDP1 cells, no CPT, ATP luminescence, 48 h | Potency, µM (top dose mostly 46.2 µM), for the others: at the top dose activity change, negative = growth inhibition, actives largely listed as inhibitors | hit rate 15% among 420,000; also: nearly all actives have a fitted effect of over 55% in size
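A cellular qHTS used chicken DT40 cells lacking endogenous Tdp1 but carrying stably transfected human TDP1. Compounds were applied without camptothecin, and cell growth kinetics were judged by ATP-dependent luminescence after ≥48 hr.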
RORg inh: qHTS for inhibitors of ROR gamma transcriptional activity. Nuclear receptor ROR-gamma (Mus musculus), P51450. Drosophila S2 Gal4-RORgamma UAS-luciferase reporter, 20 h. Potency, µM (series often up to 53.6 µM), inactives show top-dose activity change, negative = inhibition, usual class: inhibitors. hit rate 5.4% among 310,000. AID 2551, 2010; also: nearly all actives have a fitted effect of over 60% in size
Target sequence (P51450 whole entry, looked up, the tested form may be a part): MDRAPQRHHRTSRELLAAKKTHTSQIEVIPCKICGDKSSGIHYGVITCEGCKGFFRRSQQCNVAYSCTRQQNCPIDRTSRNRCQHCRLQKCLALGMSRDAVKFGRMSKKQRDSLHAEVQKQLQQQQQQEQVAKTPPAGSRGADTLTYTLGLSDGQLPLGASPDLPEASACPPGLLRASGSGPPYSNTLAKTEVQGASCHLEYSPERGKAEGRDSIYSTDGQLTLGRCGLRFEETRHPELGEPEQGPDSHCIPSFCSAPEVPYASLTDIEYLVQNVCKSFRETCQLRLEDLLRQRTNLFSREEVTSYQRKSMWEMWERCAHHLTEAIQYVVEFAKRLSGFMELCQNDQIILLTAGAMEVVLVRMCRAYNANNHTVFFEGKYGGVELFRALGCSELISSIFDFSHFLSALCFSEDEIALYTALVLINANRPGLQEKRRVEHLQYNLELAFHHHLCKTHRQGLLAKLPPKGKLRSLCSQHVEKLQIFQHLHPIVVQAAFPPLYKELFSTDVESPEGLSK
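Stable Schneider cell line, Gal4 DNA-binding domain fused to ROR gamma, UAS-luciferase. Cmpd 1 hr RT → CuSO4 700 uM final → 20 hr RT → luciferase reagent 10 min → luminescence.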
Gal4-VP16 FLuc: VP16 counterscreen qHTS for inhibitors of ROR gamma transcriptional activity | Drosophila S2 Gal4-VP16 UAS-luciferase, luminescence, 20 h | Potency, µM (titrated, usually from 53.6 µM), inactives show at the top dose activity, negative = inhibition, hits mostly inhibitors | hit rate 3.5% among 310,000;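 also: Gal4-VP16 expression switched on by copper sulfate through the metallothionein promoter; nearly all actives have a fitted effect of over 50% in size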
* = called active by the depositor; ? = inconclusive; · = no result shown. Calls follow the shape of the dose curve; as a rule, active = well fitted curve in the direction sought with a large enough effect; inconclusive = small, poorly fitted or top-dose-only effect, or another doubt; inactive = no such curve, though single readings can be large; an effect the other way counts as inactive or inconclusive. % is scaled to controls: 0 for no effect and ±100 for the full control effect; potency is read from the fitted curve at half-maximal effect.

SMILES	ALOX12 inh	TDP1 cell CPT	ELG1 DNA repair	TDP1 cell noCPT	RORg inh	Gal4-VP16 FLuc
Cc1ccc(Cl)cc1N1CCN(C(=O)c2cnn(C(C)(C)C)c2C2CCN(C(=O)OC(C)(C)C)CC2)CC1	11%	26µM*	·	?	·	·
COc1ccc(-n2ncc3c(NCc4ccco4)ncnc32)cc1	32µM*	-7%	?	-14%	12%	-1%
O=C(/C=C/c1ccc(Br)cc1)c1ccc(NC2=NCCCS2)cc1	?	9.2µM*	?	?	?	?
N=C1S/C(=C\c2cccc3ccccc23)C(=O)N1c1ccc(F)cc1	-10%	5.2µM*	-22%	3.7µM*	?	?
CC(=O)Nc1ccc(C)cc1-c1nnc(SCC(=O)Nc2ccc(Cl)c(Cl)c2)[nH]c1=O	-23%	·	·	·	·	·
COc1ccc(S(=O)(=O)N2C[C@@H]3C[C@H](C2)c2ccc(-c4cccc(C(F)(F)F)c4)c(=O)n2C3)cc1	47%	·	·	·	·	·
CC(=O)NCCNC(=O)CCCc1nnc2n(CCC(C)C)c(=O)c3sccc3n12	-13%	-5%	·	-2%	·	·
Cc1cc(C)cc(NC(=O)NCc2c(C)nn(C)c2C)c1	0%	·	·	·	·	·
CN1C(=O)C(=O)/C(=C(/O)c2ccc(Br)cc2)C1c1ccc(F)cc1 (centres undefined)	25µM*	-3%	-18%	6%	-15%	1%
Cc1cccc2c(C(=O)N3CCN(c4ccccc4)CC3)cc(-c3ccncc3)nc12	0%	2.6µM*	-18%	2.9µM*	10%	-7%
Cc1cc(C(=O)N/N=C/C(Cl)=C/c2ccccc2)c(C)o1	23%	29µM*	10%	21µM*	-11%	13µM*
O=C1CN(CC(=O)Nc2cc(Cl)cc(Cl)c2)CCN1	1%	·	·	·	·	·
CC(C)c1ccc(CN(Cc2ccco2)c2cnc(S(C)(=O)=O)nc2C(=O)Nc2ccccc2)cc1	-12%	18µM*	·	12µM*	·	·
COc1ccc(Oc2ncc3nc(CCc4ccccc4)c(=O)n(CCC#N)c3n2)cc1	0%	?	·	23µM*	27%	5%
O=[S+]1([O-])NCC2(CCCN(Cc3cccc4ccccc34)C2)Nc2ccccc21 (centres undefined)	15%	·	·	·	·	·
CCN(CC)S(=O)(=O)c1cc(C(=O)Nc2cccnc2Cl)ccc1Cl	11%	5%	-6%	?	13%	0%
Cc1cc(-c2cc(NC=O)c3ncc(-c4cccc(C(=O)NCCN(C)C)c4)n3c2)cc(C)c1O	-22%	?	·	?	·	·
CCCCNc1c(-c2cccc(-c3cc(C(C)=O)cs3)c2)nc2ccc(C)cn12	1%	16µM*	?	13µM*	·	·
C/C=C\C=C/C(=O)Nc1cccc(C2=NOC3(C2)C[C@H](C(N)=O)N(C(=O)CC)C3)c1 (some centres undefined)	-8%	2%	15%	0%	-1%	4%
CN(C)CCCNc1nc2cc(-c3cccc(Cl)c3)sc2c(=O)n1C	-17%	?	·	?	·	·
COc1ccc(-c2[nH]c(-c3ccccc3)nc2SCC(=O)Nc2ccc3c(c2)OCCO3)cc1	-19%	13µM*	·	16µM*	·	·
CCOC(=O)C[C@H]1c2cc(F)ccc2S(=O)(=O)N1C1CCCCC1	8%	3%	·	-11%	·	·
C=CCn1c(-c2cc3cccc(OC)c3o2)n[nH]c1=S	?	?	-3%	?	3.5µM*	?
CCC1CN(C(=O)N2CCC(C(=O)NCc3cc(OC)ccc3OC)CC2)c2ccccc2O1 (centres undefined)	-12%	18µM*	·	18µM*	·	·
COc1ccccc1CNS(=O)(=O)c1ccc(S(=O)(=O)NC2CC2)cc1	3%	3%	0%	-19%	16%	-8%
Cn1c(=O)[nH]c(=O)c2c1nc([N+](=O)[O-])n2Cc1ccccc1	167%	0.65µM*	15µM*	1µM*	4µM*	5.6µM*
Cc1ccc(C)c(Cn2c3ccccc3c3cnn(CC(=O)NCCC4=CCCCC4)c(=O)c32)c1	1%	-5%	·	-10%	·	·
